# Laboratory results from PubChem BioAssay (NCATS).
# Records with an inconclusive call do not appear. A number with no mark means an inactive call. Calls follow the shape of the dose curve; as a rule, active = well fitted cell-killing curve with a large enough effect; inconclusive = small, poorly fitted or top-dose-only effect; inactive = no such curve, though single readings can be large or run the other way.
# Experiment: qHTS of pediatric cancer cell lines to identify multiple opportunities for drug repurposing: Primary screen for MG 63 (6-TG R) cells (AID 1347105); also: nearly all actives have a fitted effect of over 50% in size
# Details: MG 63 (6-TG R) viability, CellTiter-Glo, 48 h; series mostly up to 46 µM; activity change, negative = cytotoxic: at the top concentration
# Procedure, shortened: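 Luminescence from CellTiter-Glo served as readout of metabolically active cells after 48 h compound exposure. Titrations: MIPE 11-point, from 0.78 nM; NPC 8-point, from 0.59 nM (final). Concentration-response curves came straight from the primary screen.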
# % is scaled to controls: 0 for no effect and ±100 for the full control effect.
row,SMILES,"activity change, negative = cytotoxic [%]"
1,CCCCCCCCCCCCSCCOCCO,-0.376
2,C[C@H]1[C@H]2CC[C@H]3[C@@H]4CC=C5C[C@@H](N(C)C)CC[C@]5(C)[C@H]4CC[C@]23CN1C,-15.5
3,O=C(c1ccc(F)cc1)C1CCN(CCn2c(=S)[nH]c3ccccc3c2=O)CC1,38.1
4,CCCCC(CC)CN1CN(CC(CC)CCCC)CC(C)(N)C1 (centres undefined),-10.1
5,CCC1Nc2cc(Cl)c(S(N)(=O)=O)cc2S(=O)(=O)N1 (centres undefined),-19.4
6,CCNC(=O)NCc1cccc(Cl)c1,-24.4
7,O=C(N/N=C/c1ccc([N+](=O)[O-])o1)c1ccc(O)cc1,-47.3
8,CCN(CC)CCOC(=O)C(Cc1cccc2ccccc12)CC1CCCO1 (centres undefined),-17.1
9,OC[C@H]1O[C@@H](Oc2ccc(O)cc2)[C@H](O)[C@@H](O)[C@@H]1O,-16.4
